# Measured values published in PubChem BioAssay.
# Calls of active or inactive are those of the source.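 Rule for the calls, unless noted: active = fluorescence slope after compound addition differing from the mean of all screened samples at 99.7% confidence, in either direction; inactive = the rest.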
# Assays:
# [1] = inhibitors of TNFa-induced NFkB p65 translocation, primary screen, imaging, HUVEC, MLSMR starter and 10KST1 sets (AID 438;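 active = inhibition above 20% together with a positive visual image hit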;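 note: compound added about 3h40 before a 20 min TNFalpha stimulation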;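 for inhibition: signal is the nuclear over cytoplasmic p65 intensity ratio per well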); conditions: HUVEC TNFa-induced p65 nuclear translocation; cell count: measured here: nuclei count (cytotoxicity indicator), at 2.08 µM; inhibition: at 2 µM, stronger effect = higher value, 0% TNFa-plus-vehicle, 100% no-TNFa wells
# [2] = reduction of polyQ htt aggregates in cells – imaging, exon1htt(103Q)mCFP cells, high-content imaging, primary screen (AID 483;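 active = visual image review flags a hit and inhibition of aggregation exceeds 20%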;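 note: compound exposure lasted 3 days before fixation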;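 for nuclei count: percent of the per-plate median nuclei count of sample wells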); conditions: exon1htt(103Q)mCFP cell line, aggregate imaging, at 2 µM; inhibition of aggregation: stronger effect = higher value; nuclei count: measured here: cell count, toxicity
# [3] = endothelial E-selectin expression blockers – imaging, HUVEC, immunofluorescence, MLSMR starter and 10KST1 sets, primary screen (AID 487;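 active = visually confirmed hit in the image check and inhibition above 20%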;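 for inhibition: signal is fraction of cell area covered by stained E-selectin grains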;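 for nuclei count: 100% = median nuclei count of all wells on the same plate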); conditions: HUVEC TNFalpha-induced E-selectin immunofluorescence imaging, at 2 µM; inhibition: stronger effect = higher value; nuclei count: measured here: cell number, toxicity
# [4] = target: Voltage-gated potassium channel subunit beta-2 (Rattus norvegicus) (UniProt P62483); assay: inhibitors of rat Kvbeta2 reductase activity – biochemical, NADPH fluorescence, primary screen (AID 622;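 active = fluorescence slope higher than the sample average by over 3 SD, cut at about -0.22 in these data, passing the limit was not always enough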;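 note: slope of raw intensity against log time taken from 70 to 1610 s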); conditions: recombinant KvBeta, 4-cyanobenzaldehyde reduction, at 10 µM, stronger effect = higher value
# [5] = target: Voltage-gated potassium channel subunit beta-2 (Rattus norvegicus) (UniProt P62483); assay: enhancers of rat Kvbeta2 NADPH turnover – biochemical, NADPH fluorescence, primary screen (AID 623;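 active = NADPH fluorescence slope more negative than the mean of all samples by about 3 SD, 99.7% confidence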;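 note: fluorescence intensity change per second fitted from 20 to 320 s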); conditions: Recombinant KvBeta, NADPH fluorescence decrease slope, 10 min; at 10 µM; stronger effect = lower value
# [6] = target: Alpha-2C adrenergic receptor (Homo sapiens) (UniProt P18825); assay: compounds altering alpha2C-coupled GIRK flux – cell-based, HEK293 alpha2C/GIRK1/2, thallium flux, primary screen (AID 624); conditions: thallium flux BTC fluorescence, at 10 µM, actives lie on both sides;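 note: slope of fluorescence ratio to pre-addition baseline per second over 15 to 24 s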
# [7] = blockers of RIG-like receptor reporter activation – cell-based, Sendai virus stimulus, luciferase, 10K MLSCN set, TLR/RLR signaling modifier project, primary screen (AID 602276;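 active = inhibition at or above 50% at 10 µM; inactive = inhibition below 50%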;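 note: firefly luciferase from ISG56 promoter only with Renilla not read in this screen; 0% = Sendai virus plus DMSO and 100% = medium plus DMSO without virus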); conditions: HEK293 RL24 IRF3 luciferase reporter, at 10 µM, stronger effect = higher value
# [8] = TLR3 IRF3 reporter activation blockers – cell-based, poly I:C stimulus, luciferase, 10K MLSCN set, primary screen (AID 602277;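 active = inhibition of the reporter signal at or above 50%; inactive = inhibition below 50%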); conditions: HEK293-TLR3 RL24 IRF3 luciferase reporter, at 10 µM, stronger effect = higher value
# Chain of Alpha-2C adrenergic receptor (Homo sapiens) (P18825 whole entry, looked up): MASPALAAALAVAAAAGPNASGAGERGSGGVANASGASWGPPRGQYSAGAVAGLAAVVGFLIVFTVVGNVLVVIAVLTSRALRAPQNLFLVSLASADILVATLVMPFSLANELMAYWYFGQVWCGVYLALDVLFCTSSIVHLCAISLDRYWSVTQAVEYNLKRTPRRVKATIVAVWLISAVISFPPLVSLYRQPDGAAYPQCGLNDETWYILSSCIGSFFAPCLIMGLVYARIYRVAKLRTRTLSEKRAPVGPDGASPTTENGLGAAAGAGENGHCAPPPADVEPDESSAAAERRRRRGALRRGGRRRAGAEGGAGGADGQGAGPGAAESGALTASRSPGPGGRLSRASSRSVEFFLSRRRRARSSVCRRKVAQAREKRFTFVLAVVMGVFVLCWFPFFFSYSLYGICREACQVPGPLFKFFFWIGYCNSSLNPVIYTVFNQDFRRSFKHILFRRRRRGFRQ
# Chain of Voltage-gated potassium channel subunit beta-2 (Rattus norvegicus) (P62483 whole entry, looked up): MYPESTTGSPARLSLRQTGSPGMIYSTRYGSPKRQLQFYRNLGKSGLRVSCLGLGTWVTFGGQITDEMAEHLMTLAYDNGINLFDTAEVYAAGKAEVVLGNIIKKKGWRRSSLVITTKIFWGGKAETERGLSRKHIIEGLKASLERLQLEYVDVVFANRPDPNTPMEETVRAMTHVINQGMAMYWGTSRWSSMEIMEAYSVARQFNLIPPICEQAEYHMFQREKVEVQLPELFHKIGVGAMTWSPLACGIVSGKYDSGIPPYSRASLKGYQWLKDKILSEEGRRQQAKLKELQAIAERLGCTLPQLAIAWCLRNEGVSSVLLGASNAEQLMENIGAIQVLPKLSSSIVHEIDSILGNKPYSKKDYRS
Compound,cell count [1],inhibition [1],inhibition of aggregation [2],nuclei count [2] [%],inhibition [3],nuclei count [3] [%],fluorescence slope [4],NADPH fluorescence slope [5],slope [6],inhibition [7],inhibition [8]
CCOC(=O)c1cccc(NC(=O)CSc2nnc(-c3cccnc3)n2C)c1,505,-0.3% (inactive),8.9% (inactive),97.6,-100% (inactive),134,-0.285 (inactive),-5.6e-05 (inactive),0.00612 (inactive),8.88% (inactive),10.4% (inactive)
c1ccc(N2CCN(Cc3cn4cccnc4n3)CC2)cc1,683,-18.4% (inactive),-18.4% (inactive),107,-36.1% (inactive),101,-0.494 (inactive),-4e-06 (inactive),0.00602 (inactive),8.99% (inactive),18.5% (inactive)
Cc1ccc2cc(CN(Cc3ccc(F)cc3)Cc3nnnn3C3CCCC3)c(=O)[nH]c2c1,702,-10.8% (inactive),-13.3% (inactive),103,-40.7% (inactive),98.8,-0.311 (inactive),-4.1e-05 (inactive),0.00514 (inactive),10.6% (inactive),13.8% (inactive)
Cn1c(C(=O)OCC(=O)NCC2CCCO2)cc2sccc21 (stereo not drawn),497,-1% (inactive),-7.3% (inactive),108,-79% (inactive),107,-0.451 (inactive),9.3e-06 (inactive),0.00457 (inactive),13.3% (inactive),13.1% (inactive)
O=C1CC(C(=O)Nc2ccc(Br)cc2)C2(CCCC2)O1 (stereo not drawn),630,-4.1% (inactive),-3.7% (inactive),102,-70% (inactive),98.1,-0.406 (inactive),-3e-05 (inactive),0.00668 (inactive),16.6% (inactive),11.8% (inactive)
CCN(CCCNC(=O)C1CCN(S(=O)(=O)c2cccc3nonc23)CC1)Cc1ccccc1,297,16.9% (inactive),14.3% (inactive),92.7,-72.5% (inactive),110,-0.43 (inactive),-4.9e-05 (inactive),0.00388 (inactive),13.3% (inactive),29.8% (inactive)
O=C(Nc1ccncc1)C1CCCN(S(=O)(=O)c2cccc3cccnc23)C1 (stereo not drawn),686,6.8% (inactive),-328% (inactive),4.8,-46% (inactive),104,-0.548 (inactive),-3.9e-05 (inactive),0.00584 (inactive),40.7% (inactive),34.4% (inactive)
CCC(C)(C(=O)NC1CCCCC1)N(CC1CCCO1)C(=O)c1ccccn1 (stereo not drawn),345,3% (inactive),6.3% (inactive),90.8,-5.3% (inactive),104,-0.418 (inactive),-8.5e-05 (inactive),0.0062 (inactive),15.2% (inactive),26.8% (inactive)
CCCNC(=O)NC(C(=O)OC)C12CC3CC(CC(C3)C1)C2 (stereo not drawn),308,-6.2% (inactive),19.6% (inactive),76.7,-52.3% (inactive),123,-0.321 (inactive),-1.6e-05 (inactive),0.00242 (inactive),12.2% (inactive),23.2% (inactive)
CCOc1cc(S(=O)(=O)N2CCC(Cc3ccccc3)CC2)c(OCC)cc1-n1cnnn1,517,1.9% (inactive),-5.6% (inactive),103,-119% (inactive),178,-0.613 (inactive),9.5e-06 (inactive),0.0103 (inactive),-0.144% (inactive),10.4% (inactive)
CCOC(=O)C1=C(C)OC(N)=C(C#N)C1c1ccoc1 (stereo not drawn),558,-4.8% (inactive),-7.5% (inactive),81.3,24.7% (inactive),78.9,-0.428 (inactive),-6.9e-05 (inactive),0.00431 (inactive),9.81% (inactive),33% (inactive)
CCC(CO)Nc1ncnc2c1cnn2-c1ccc(Cl)cc1 (stereo not drawn),550,10% (inactive),7.5% (inactive),101,10.3% (inactive),111,-0.54 (inactive),-1.3e-05 (inactive),0.00667 (inactive),38.4% (inactive),-14% (inactive)
COCCn1c(C)cc(C(=O)COC(=O)c2n[nH]c3ccccc23)c1C,330,3.7% (inactive),2.3% (inactive),98.9,-26.9% (inactive),114,-0.5 (inactive),-4.3e-05 (inactive),0.00592 (inactive),71.8% (active),49.1% (inactive)
Cc1cccc(N=C2NC(=O)CS2)c1C,333,-0.6% (inactive),-5.7% (inactive),109,3.7% (inactive),93.9,-0.499 (inactive),-3.3e-05 (inactive),0.00501 (inactive),20.6% (inactive),22.9% (inactive)
Cc1ccnc2c(N3C(=O)C4C5C=CC(C5)C4(C)C3=O)cccc12 (stereo not drawn),630,-6.5% (inactive),-2.2% (inactive),94.9,-13.1% (inactive),111,-0.556 (inactive),-1.1e-05 (inactive),0.00676 (inactive),5.21% (inactive),28.5% (inactive)
CC(C)[C@H](NC(=O)OC(C)(C)C)c1nnc(SCc2cccc(F)c2)o1,859,0% (inactive),15.1% (inactive),101,-63.9% (inactive),122,-0.46 (inactive),-4.1e-06 (inactive),0.00385 (inactive),9.92% (inactive),19.5% (inactive)
CS(=O)(=O)c1ccc2nc(NC(=O)C3C4C=CC(C4)C3C(=O)O)sc2c1 (stereo not drawn),475,12.5% (inactive),0.5% (inactive),96.1,-113% (inactive),115,-0.41 (inactive),1e-05 (inactive),0.00376 (inactive),1.15% (inactive),6.4% (inactive)
Cc1ccccc1C(=O)NC1CCN(Cc2nnnn2CCc2ccccc2)CC1,597,-10.4% (inactive),-10.6% (inactive),107,0.8% (inactive),102,-0.491 (inactive),-3.4e-05 (inactive),0.0062 (inactive),5.02% (inactive),33.8% (inactive)
Cc1oc(-c2ccc(Cl)cc2)nc1CS(=O)CC(=O)NCCCN(C)C1CCCCC1 (stereo not drawn),584,3.8% (inactive),-6.2% (inactive),94.6,-47% (inactive),127,-0.603 (inactive),1.3e-05 (inactive),0.00462 (inactive),15.7% (inactive),30.4% (inactive)
O=C1NC(=O)C(CC(=O)N(Cc2ccco2)C2(C(=O)NC3CCCC3)CCCCC2)N1 (stereo not drawn),670,-7.4% (inactive),28.8% (active),106,-67.8% (inactive),127,-0.534 (inactive),-3.9e-05 (inactive),0.00746 (inactive),-0.4% (inactive),18.4% (inactive)
CC(OC(=O)C1CC=CCC1C(N)=O)C(Cl)=C(Cl)Cl (stereo not drawn),326,1.3% (inactive),-6% (inactive),108,-94.9% (inactive),132,-0.506 (inactive),-1.1e-05 (inactive),0.00744 (inactive),-2.75% (inactive),6.78% (inactive)
O=c1c2ccccc2nc2n1CCN2,338,4.6% (inactive),-10.3% (inactive),108,-115% (inactive),131,-0.573 (inactive),7.7e-06 (inactive),0.00443 (inactive),21.2% (inactive),20.6% (inactive)
COc1ccc(CCNC(=O)c2cnc3scc(C)n3c2=O)cc1OC,573,-5.3% (inactive),-6% (inactive),82.6,19.7% (inactive),86.4,-0.411 (inactive),-6.2e-05 (inactive),0.00579 (inactive),6.05% (inactive),33.9% (inactive)
COc1ccc2c(c1)C(C)=CC(C)(C)N2C(=O)CSc1nnc(-c2ccc(C)cc2)o1,362,12.5% (inactive),8.3% (inactive),106,14.4% (inactive),117,-0.451 (inactive),4.8e-05 (inactive),0.00352 (inactive),-7.74% (inactive),17.4% (inactive)
CC(C)(NC(=O)N1CCCC1)c1cccc(C(C)(C)NC(=O)N2CCCC2)c1,366,-1.8% (inactive),34.8% (active),92.3,21.6% (inactive),83.8,-0.381 (inactive),3e-05 (inactive),0.00445 (inactive),11.4% (inactive),30.1% (inactive)
O=C(Cn1nnc2ccccc2c1=O)NC1CCCc2ccccc21 (stereo not drawn),485,-2.9% (inactive),-0.1% (inactive),108,10.6% (inactive),92.5,-0.486 (inactive),-1.6e-05 (inactive),0.00524 (inactive),17% (inactive),25% (inactive)
CCOC(=O)C1=C(C)NC(C)=C(C(=O)OCC)C1c1cc(N)ccc1OC(F)F,181,-11% (inactive),22.6% (inactive),83.8,-12.2% (inactive),96.5,-0.445 (inactive),4.3e-05 (inactive),0.00592 (inactive),8.52% (inactive),28.4% (inactive)
CN(Cc1ccccc1)C(=O)c1ccccc1NC(=O)c1ccco1,349,-9.3% (inactive),-4.5% (inactive),86,-102% (inactive),130,-0.333 (inactive),-6e-05 (inactive),0.00495 (inactive),-13.9% (inactive),98.1% (active)
